Among the data in PubChem BioAssay (NCATS) are Potency values, retold here.

Active and inactive are the calls of the source. The rule behind the calls is not given here.
Potency is the fitted concentration of half-maximal effect.

The test system of this experiment is HIV-1 nucleocapsid protein NCp7 (binding to TG oligonucleotide). Briefly: HIV Nucleocapsid (AID 346).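 Note: potency is for inhibitors that block NC binding and lower polarization.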 The following applies: HIV-1 NC / fluorescein-TGTGTGTG probe, fluorescence polarization. The essentials: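 Inhibition of nucleocapsid binding to single-stranded 5'-TGTGTGTG probe (10 nM) was measured by fluorescence polarization after 1 hr at room temperature with 100 nM protein under high-salt, zinc-containing, reducing conditions.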
Turning to `COc1ccc(Oc2ncc3nc(C)c(=O)n(CCC#N)c3n2)cc1`, the Potency is > 20 µM (inactive). The result for `O=c1cnc2cnc(N3CCNCC3)nc2n1C1CC1` reads > 20 µM (inactive); that for `COc1cccc(-c2nccc(NCc3cnc(C)cn3)n2)c1`, > 20 µM (inactive); that for `COCCn1c(=O)c(-c2cn(C)c3ccccc23)nc2cnc(N3CCOCC3)nc21`, > 20 µM (inactive). Consider `FC(F)(F)c1ccccc1-c1cncnc1Nc1ccccc1`, for which the Potency was > 20 µM (inactive).

As for `CC(=O)NCCNc1nc(-c2ccccc2C(F)(F)F)nc2ccccc12`, the Potency was > 20 µM (inactive).

As for `COCC(=O)N1CCC2(CC1)CCN(C(c1ccccc1)c1ccccc1)CC2`, the Potency was > 20 µM (inactive).

Consider `CS(=O)(=O)N1CCC2(CCCN(c3ncccn3)C2)CC1`, for which the Potency was > 20 µM (inactive).

For the compound `COc1ncc2nc(-c3cc(F)cc(F)c3)c(=O)n(C)c2n1`, the Potency was > 20 µM (inactive). In the case of `COC(=O)N1CCC2(CCCN(c3ccncc3)C2)CC1` it was > 20 µM (inactive).

In the case of `Cc1noc(C)c1-c1ccc2ncnc(NCCN3CCOCC3)c2c1`, the Potency is > 20 µM (inactive). The result for `CCNc1ncc2ncc(=O)n(CCc3ccccc3)c2n1` reads > 20 µM (inactive); that for `COc1ccc(Oc2ncc3nc(-c4ccc(F)cc4)c(=O)n(C)c3n2)cc1`, > 20 µM (inactive); that for `CN(C)C(=O)c1ccc(-c2nccc(N(C)Cc3ccco3)n2)cc1`, > 20 µM (inactive). The result for `CC(=O)N1CCC2(CC1)CCN(C(c1ccccc1)c1ccccc1)CC2` reads > 20 µM (inactive); that for `COc1ccc(-c2nc3cnc(N4CCOCC4)nc3n(CCc3ccccc3)c2=O)cc1`, > 20 µM (inactive); that for `COc1ccc2[nH]cc(CCNc3nc(-c4c(C)noc4C)nc4ccccc34)c2c1`, > 20 µM (inactive). The result for `CC(C)NC(=O)N1CCC2(CC1)CCN(C(=O)c1ccncc1)CC2` reads > 20 µM (inactive); that for `CN(C)Cc1ccccc1-c1cncnc1NCc1cccs1`, > 20 µM (inactive); that for `CNc1nc(-c2ccccc2C)nc2ccccc12`, > 20 µM (inactive). As to `COc1ccc2[nH]cc(CCNc3nc(-c4cccnc4)nc4ccccc34)c2c1`, the Potency is > 20 µM (inactive). In the case of `COCCn1c(=O)cnc2cnc(Oc3ccccc3)nc21` it was > 20 µM (inactive); in that of `CC(=O)NCCNc1nc(-c2cccc(NS(C)(=O)=O)c2)nc2ccccc12`, > 20 µM (inactive).

Take `Cc1ccccc1-c1nccc(NCc2cccnc2)n1`: the Potency is > 20 µM (inactive). The result for `COc1ccccc1-c1ccc2ncnc(N3CCNCC3)c2c1` reads > 20 µM (inactive).

As for `Cc1nc2cnc(N3CCN(C)CC3)nc2n(-c2ccccc2)c1=O`, the Potency was > 20 µM (inactive). In the case of `CN1CCN(c2ncc3ncc(=O)n(Cc4cccs4)c3n2)CC1` it was > 20 µM (inactive); in that of `COc1cccc(-c2ccc3ncnc(NCc4ccccc4OC)c3c2)c1`, > 20 µM (inactive); in that of `COc1cccc(-c2cncnc2NCc2cccc(C)c2)c1`, > 20 µM (inactive). The result for `O=c1cnc2cnc(Oc3cccc(Cl)c3)nc2n1Cc1ccc(F)cc1` reads > 20 µM (inactive); that for `N#Cc1cccc(NC(=O)N2CC[C@@]3(CCCN(C(=O)c4cnccn4)C3)C2)c1`, > 20 µM (inactive). The result for `FC(F)(F)c1ccccc1-c1nc(NCCN2CCOCC2)c2ccccc2n1` reads > 20 µM (inactive). `O=C(c1csnn1)N1CCC2(CCCN(c3cccc(-c4ccccc4)c3)C2)CC1`: the Potency was > 20 µM (inactive). The result for `COc1ccccc1CCn1c(=O)cnc2cncnc21` reads > 20 µM (inactive). In the case of `CN1CCCC2(CCN(C(=O)c3cc(C(F)(F)F)cc(C(F)(F)F)c3)CC2)C1` it was > 20 µM (inactive); in that of `Cc1nc2cnc(Nc3ccccc3)nc2n(C2CC2)c1=O`, > 20 µM (inactive); in that of `CN(C)C(=O)c1ccc(-c2ccc3ncnc(N4CCOCC4)c3c2)cc1`, > 20 µM (inactive). The result for `Clc1ccccc1-c1nc(N2CCNCC2)c2ccccc2n1` reads > 20 µM (inactive); that for `COc1ccc(C(=O)N2CCC3(CCCN(C(=O)Nc4cccc(F)c4)C3)CC2)cc1`, > 20 µM (inactive). Consider `N#Cc1cccc(NC(=O)N2CCCC3(CCN(C(=O)c4ccco4)CC3)C2)c1`, for which the Potency was > 4 µM (inactive).
